About 8,600 (12%) of roughly 69,000 compounds showed an effect of 50% or more. The list comes from a sample in which strong results are over-represented; it also holds similar structures and randomly drawn compounds.
System: Plasmodium berghei
Assay: Screen against P. berghei liver stage (PbLuc), transformed with Luciferase, at 10uM
Type: functional, HepG2
Conditions: tested at 10 uM

Row | SMILES | INHIBITION [%]
1 | COCCNC(=O)c1ccc2c(=O)n3c(nc2c1)CCCC3 | 54.9
2 | CN(CCO)C1CCN(c2ncc3c(n2)CCN3c2ccccc2)CC1 | 22.3
3 | Cc1ccc(CN2CCC(NC(=O)c3scnc3C)CC2)cc1 | 40.9
4 | Cc1cccc(N2CCOCC3(C2)CN(c2cccnc2)C(=O)CO3)n1 (stereo not drawn) | 41.4
5 | Cc1ccc(CN2CC[C@H]3[C@H]2CCN3S(C)(=O)=O)s1 | 58.7
6 | COc1cc(C(=O)N2C[C@@H]3CC[C@H]2CN(Cc2cscn2)C3)ccn1 | -16.3
7 | CN1CCn2c(-c3ccccc3)cnc2C12CCN(CC1CC1)CC2 | 29.8
8 | CCC1(CC)Cc2ccccc2-c2nc(NCCO)[nH]c(=O)c21 | 64
9 | CCC(=O)NC1CCCN(C(=O)Nc2cc(-c3ccccc3)on2)C1 (stereo not drawn) | 52.6
10 | Cn1cc(-c2cnc(-c3ccnn3C)nc2)cc1C(=O)NC1CC1 | 24.6
11 | Cc1c(CN2Cc3nccn3CC2c2ccccc2)cnn1C (stereo not drawn) | 14.435
12 | N#Cc1ccc(Cl)cc1NCC1CC1 | 47.7
13 | COCCCNCc1cc(O)c2cc(C)cc(C)c2n1 | 51.2
14 | CN(C(=O)Nc1ccncc1)C1CCN(c2ccccc2)C1=O (stereo not drawn) | 41.3
15 | O=C(c1ccc(-c2cnco2)cc1)N1CCC(Nc2cccnn2)CC1 | -46.2
16 | Cc1cc(C2CCCN(C(=O)COc3cc(C)on3)C2)n[nH]1 (stereo not drawn) | -23.8
17 | CO[C@H]1CCN(C(=O)c2cc(C)on2)[C@H]1Cc1ccncc1 | -15.9
18 | CN(C)CCOCC1CN(Cc2ccsc2)Cc2ccnn2C1 (stereo not drawn) | 11.4
19 | Cn1nnc2c1CCN(Cc1ccccc1)C2COCC1CC1 (stereo not drawn) | 33.5
20 | CCn1ccnc1CN1CCN(c2ncnc3ccsc23)CC1 | -50.7
21 | CC(C)Cc1noc(CN2CCN(CCOc3ccc(Cl)cc3)CC2)n1 | 79.9
22 | CCc1cnc(CN(C)C(=O)NC2CCN(C)C2=O)s1 (stereo not drawn) | 68.2
23 | N#Cc1ccc(CC(=O)N2CCC(Nc3cccnn3)CC2)cc1 | -3.7
24 | CCc1nnc(CN(CC)C(=O)C2CCC(=O)N(C3CCCC3)C2)o1 (stereo not drawn) | 15.3
25 | NC(=O)C(Cc1ccccc1)NS(=O)(=O)Cc1ccccc1F (stereo not drawn) | 50.5
26 | CCN(CC(=O)NC(C)C)S(=O)(=O)N1CCCC(C)C1 (stereo not drawn) | -13.4

Row | SMILES | INHIBITION [%]
27 | Cc1c(C)n(-c2ccccn2)c2nc3c(c(N)c12)CCCCC3 | 32.2
28 | COc1ccc(C2CCCN2C(=O)NCCn2ccnc2)cc1 (stereo not drawn) | 21.425
29 | CS(=O)(=O)NCc1nnc2n1CCN(CC1CC1)C2 | 39.2
30 | CC(=O)N[C@@H]1CN(C(=O)c2csc(C(C)C)n2)C[C@H]1C(C)C | 9.87
31 | CN(C)C(=O)CNC(=O)c1cc2c(s1)CCN2S(C)(=O)=O | 26.3
32 | O=C(Nc1cnn(COc2ccc(F)cc2Cl)c1)C1CC1 | 71.3
33 | CC(C)NC(=O)N1CCC2(CCC(=O)N2CCN(C)C)CC1 | 60.5
34 | Cc1ncsc1C(=O)NCCNC(=O)OC(C)(C)C | -7.93
35 | CCCOc1c(CNC2CCSC2)cccc1OC (stereo not drawn) | 4.87
36 | COc1ccc2nnc(CCCC(=O)NCCc3ccccc3)n2n1 | -31
37 | C=C(C)COc1cccc(C(=O)N2CCC(O)(c3ccccc3)CC2)c1 | 65.6
38 | COc1ccc(OCCN(C)S(=O)(=O)c2cnn(C)c2)cc1 | 11.5
39 | COCC(=O)N1CCC2(CC1)NC(=O)c1ccccc12 | 46.7
40 | COc1ncc(Cl)c(NCc2ccc(C(=O)N(C)C)cc2)n1 | 58.9
41 | O=C1NCC[C@]12CN(Cc1ccncc1)C[C@H]2c1ccccc1 | 51.3
42 | NS(=O)(=O)CCNC(=O)c1cc2ccccc2nc1N1CCCC1 | 2.91
43 | CC(O)CN1CCC(CNCc2cccc(OC(F)(F)F)c2)CC1 (stereo not drawn) | 35.4
44 | Cc1cnn(CC2CN(CC(=O)Nc3cccnc3)CCO2)c1 (stereo not drawn) | 67.5
45 | O=C(C[S+]([O-])Cc1ccccc1F)N1CCc2sccc2C1 (stereo not drawn) | -13.9
46 | COC(=O)c1cc(C(=O)N2CCC(C)CC2)n(-c2ccccc2)n1 | 22.265
47 | CN(CC(=O)N(CCC#N)c1ccccc1)C1CCc2ccccc21 (stereo not drawn) | 28.9
48 | Cc1cc(C)nc(N2CC[C@H](Oc3ccccc3F)[C@@H](O)CC2)n1 | 42.6
49 | CC(CS(C)(=O)=O)NC(=O)N1CC2(CCCC2)c2ccccc21 (stereo not drawn) | -16.1
50 | COCCC(=O)N1CC2(CCN(c3ccccc3)C2)C1 | 12.1
51 | Cn1nccc1C(=O)Nc1cc(C(F)(F)F)c[nH]c1=O | 17.68
52 | CC(C)(C)n1cc(C(=O)N2CCN(Cc3ccco3)CC2)cn1 | 6.15

Row | SMILES | INHIBITION [%]
53 | Cc1ccc(OC2CCN(CCn3cncn3)CC2)cc1 | 86.8
54 | CCn1cc(-c2cc(C(=O)N3CCOCC3)c3cc(Cl)ccc3n2)cn1 | 12.9
55 | CS(=O)(=O)CCn1ccc(NC(=O)CCc2cccc(F)c2)n1 | 13.8
56 | CS(=O)(=O)N1CCCCCC1C1CCN(Cc2nc(C3CC3)no2)CC1 (stereo not drawn) | 29.1
57 | Cc1noc(C2(C)CCCN(C(=O)c3cnn(C)c3)C2)n1 (stereo not drawn) | 24.4
58 | O=C(NCc1ccccn1)C1=NN(c2ccccc2)C(=O)CN1 | -170
59 | O=C(NCC(=O)N1CC2(CCCC2)c2c(F)cccc21)C1CC1 | 40.5
60 | CN1CCN(CCOc2ccc(NC(=O)c3ccc[nH]3)cc2)CC1 | -23.5
61 | CN1CCOC(C)(C(=O)Nc2nc(C(C)(C)C)cs2)C1 (stereo not drawn) | 7.5
62 | Cc1ccsc1-c1nccn1C1CC(=O)N(C(C)C)C1 (stereo not drawn) | 35.8
63 | O=C(Nc1ccccc1Cl)N1CCN(CC2CC2)[C@@H]2CS(=O)(=O)C[C@@H]21 | 52.2
64 | CC(C)[C@H]1CN(C(=O)CC2CCC2)C[C@@H]1N(C)C | 3.06
65 | COCC1CN(Cc2ccoc2)Cc2nn(C)cc21 (stereo not drawn) | 24.1
66 | CCc1cnc(CN(C)C(=O)NC2CCN(c3ccccc3)C2)s1 (stereo not drawn) | -53.7
67 | COc1cccc(-c2cc(NCc3cscn3)n(C)n2)c1 | -40.5
68 | CS(=O)(=O)CCNC(=O)Nc1ccc(Cl)cc1-n1cccc1 | 35.4
69 | Fc1ccc(Cn2ncc3c2CN(c2ncccn2)C3)cc1 | -1.91
70 | COc1cccc(CN2CC(O)CN(C(=O)C(C)(C)C)CC2=O)c1OC (stereo not drawn) | 58.5
71 | Cc1nc(CN2CCCN(C(=O)c3sccc3C#N)CC2)cs1 | -27.8
72 | Cc1cc(-c2ccccc2C(=O)O)nc(C2CCCN(C(C)C)C2)n1 (stereo not drawn) | 13
73 | O=C1CSC(c2ccc3c(c2)OCO3)c2cnn(C3CCCCC3)c2N1 (stereo not drawn) | 38.9
74 | CCN1CCC(NC(=O)CN2CCCC2Cn2cccn2)CC1 (stereo not drawn) | 19
75 | CCc1cnc(CNC(=O)NC2CCN(C3CCCC3)CC2)s1 | -104
76 | CC(=O)N1CCN(C(=O)NCc2cccnc2OC(C)C)CC1 | 48.2
77 | Cc1ccc(CN2C[C@@H]3CC[C@H]2CN(Cc2[nH]cnc2C)C3)o1 | 24.9
78 | CCc1nc(CN2CCCC2c2c(C)nn(C)c2OC)no1 (stereo not drawn) | 33.8

Row | SMILES | INHIBITION [%]
79 | CS(=O)(=O)Cc1ccc(CNC(=O)N2CCC(C(N)=O)C2)cc1 (stereo not drawn) | 2.97
80 | CCc1cc(N2CCC(NCc3ccc(C)o3)CC2)ncn1 | -24.9
81 | O=C(NCc1cccnc1OCC(F)(F)F)N1CCOCC1 | 69.3
82 | CS(=O)(=O)Cc1ccc(C(=O)NC2CCc3nccn3C2)o1 (stereo not drawn) | -16.38
83 | CN(Cc1nccn1C)c1ccc(-c2nccn2C)nn1 | -84.1
84 | COc1ccc(OC)c(C(=O)N(C)Cc2nnc3ccccn23)c1 | -35.7
85 | CC(NC(=O)N1CCS(=O)(=O)CC1)c1c(F)cccc1Cl (stereo not drawn) | -5.275
86 | O=C(Nc1nc(-c2ccccc2)ns1)N1CC[C@H](O)C1 | 9.79
87 | COc1ccc(S(=O)(=O)NC2(CC(N)=O)CCC2)cc1 | 42.7
88 | O=C(c1ccco1)N1C[C@H]2CCCN(Cc3ccc(F)cc3)[C@H]2C1 | 29.4
89 | Cc1nccn1Cc1nnc(C2CCCN(c3cnccn3)C2)n1C (stereo not drawn) | 11.5
90 | CC(=O)N1CCCN(C(=O)NCCCn2cncn2)CC1 | -10.895
91 | COCCN1CCC(CN(CC2CCCO2)C(=O)CCC(F)(F)F)CC1 (stereo not drawn) | 6.67
92 | Cn1cc(C(=O)N[C@@H]2CN(Cc3ccc(F)cc3)[C@@H]3CCCO[C@@H]32)cn1 | -17.1
93 | NC(=O)c1ccc(CNC2CC2)cc1 | -30.1
94 | CC(C)(C(=O)NCC1CCN(Cc2cccnc2)C1)c1ccccc1 (stereo not drawn) | 6.66
95 | CN1CCN(c2ncc3c(c2C(=O)O)CCN(C2CCOC2)C3)CC1 (stereo not drawn) | 58.5
96 | CCOCCN1CCC(c2cncc(C)n2)CC1 | 10.155
97 | O=S(=O)(C1CC1)N1CCC2(COCc3cnc(N4CCOCC4)nc32)C1 (stereo not drawn) | -8.69
98 | Cc1nn(C)c(Cl)c1CNCc1cccnc1N1CCN(C)CC1 | 13.4
99 | Cc1ccoc1C(=O)N(CCN(C)C)Cc1ccccn1 | -31.4
100 | Cc1cnc(CNc2ncc(C)c(-c3cnn(C)c3)n2)cn1 | 39.4
101 | Cc1[nH]c2ccc(Cl)cc2c1CCNc1ncnc2c1CCNC2 | 92.5
102 | CCC(O)CN(Cc1ccccc1)S(=O)(=O)c1cnc(C)s1 (stereo not drawn) | 52.6
103 | COCCNCc1ccc(OCC(=O)NC(C)(C)C)cc1 | 51.6
